Assay outcomes as filed in PubChem.
Compounds with a hit are over-represented: about 4.6% of the library has one in this group of screens.
DAX1 inh-1: NR0B1 (DAX1) inhibition; P51843; HEK293 Gal4-DAX1 luciferase reporter, luminescence; inhibition, % at 6.75 µM; hit rate 0.99% among 340,000; AID 504766;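 active means inhibition above the mean over all tested compounds plus 3 SD, cut at about 4.2% in these data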;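 further: 0% = DAX1-transfected cells with DMSO and 100% = empty-vector control cells with DMSO; inhibition shows as a rise in luminescence from relieved DAX1 repression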
Target sequence (P51843 207-470 limits assumed): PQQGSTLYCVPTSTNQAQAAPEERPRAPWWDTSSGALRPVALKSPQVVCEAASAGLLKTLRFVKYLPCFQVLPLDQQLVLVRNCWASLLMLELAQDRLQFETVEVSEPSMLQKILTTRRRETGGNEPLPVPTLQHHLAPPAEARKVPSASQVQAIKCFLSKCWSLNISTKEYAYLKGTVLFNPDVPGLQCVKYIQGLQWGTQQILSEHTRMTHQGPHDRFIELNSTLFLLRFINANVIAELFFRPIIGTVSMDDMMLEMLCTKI
hcDAF12 agonist: activators of H. contortus DAF-12 nuclear receptor; hit rate 1.4% among 370,000; AID 652067; activation, % at 6.8 µM; HEK293 hcDAF-12 lit1-tk-luc reporter, luminescence; 0% DMSO, 100% Δ7-dafachronic acid;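 active means activation above the mean of all tested compounds plus 3 SD, cut at about 5.5% in these data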;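 further: 100% = response to 3 µM Δ7-dafachronic acid high control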
ssDAF-12 act: activators of S. stercoralis DAF-12 nuclear receptor | HEK293 ssDAF-12/GRIP1 lit1-tk-luc reporter, luminescence; % of 3 µM dafachronic acid response | activation, % at 6.8 µM | hit rate 1% among 370,000 | AID 652126;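 active means activation above the mean over all tested compounds plus 3 SD, cut at about 0.9% in these data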;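 further: 0% = DMSO-only wells and 100% = 3 µM delta7-dafachronic acid wells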
Wee1 degr inh: inhibitors of human Wee1 degradation | HeLa Luc-Wee1K328M stability, luciferase luminescence; 100% = proteasome inhibitor MG132 effect | reporter increase, % at 5 µM | P30291 | hit rate 1.2% among 220,000;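 active means activation above the mean of all tested compounds plus 3 SD, set per screening run, cut at about 8.8% in these data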;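 further: cells exposed to compound for 20 h before luminescence read; 0% = DMSO alone and 100% = MG132 at 30 µM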
hgDAF-12 ag: agonists of H. glycines DAF-12 nuclear receptor; HEK293 GAL4-hgDAF12 UAS-luciferase reporter, agonist luminescence; normalized to butyrate control; activation, % at 6.8 µM; hit rate 1.8% among 370,000; AID 687014;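 active means activation above a cutoff set at the mean of all screened compounds plus 3 SD, cut at about 10% in these data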;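 further: 0% = DMSO wells and 100% = sodium butyrate wells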
DAX1 inh-2: blocks DAX1 repression of SF-1 activated StAR promoter; hit rate 1.1% among 370,000; AID 652010; HEK293T StAR-luciferase reporter, SF-1/DAX-1 repression relief; inhibition, % at 6.8 µM;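 active means inhibition above the mean over all tested compounds plus 3 SD, cut at about 3.6% in these data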;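 further: 0% = DAX-1 cells with DMSO and 100% = cells lacking DAX-1 with DMSO; higher inhibition means more luminescence from relief of DAX-1 repression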
* = called active by the depositor; . = not tested or not shown.

SMILES | DAX1 inh-1 | hcDAF12 agonist | ssDAF-12 act | Wee1 degr inh | hgDAF-12 ag | DAX1 inh-2
COc1ccc(Cc2c(-c3ccccc3)nc3ccc(C)cn23)c(C)c1 | . | 2 | 1.5* | . | 14* | 3.9*
COc1ccc(N(C)C(=O)Cc2c(C(=O)O)[nH]c3ccccc23)cc1 | 0 | 2 | -1 | -2 | 1 | 0
O=[N+]([O-])c1ccc2nc(CNc3nc(N4CCOCC4)nc4c3ncn4-c3ccsc3)[nH]c2c1 | . | -6 | -3 | . | -12 | .
Cc1nc(N[C@@H](Cc2c[nH]c3ccccc23)C(=O)O)c2oc3ccccc3c2n1 | . | 5.9* | 1 | -1 | 4 | 0
C/C(=N\NC(=O)c1ccc(CN2CCOCC2)cc1)c1ccc(NC(=O)c2ccccc2)cc1 | 0 | 5 | -1 | 7 | 11* | 3
COc1ccc(CCNC(=O)c2nn(C)c3c2CS(=O)(=O)c2ccccc2-3)c(OC)c1 | -1 | -2 | -1 | . | -1 | -1
O=C(/C=C(\Nc1ccccc1)c1ccccc1)c1ccccc1 | . | 1 | -1 | . | 1 | 2
CC1CCc2nc(NC(=O)CSc3nc4ccccc4o3)sc2C1 (centres undefined) | 0 | -3 | -2 | -1 | -9 | -1
CCCC(=O)Nc1ccc2c(c1)C(=O)N(C)[C@H]1CC[C@@H](CC(=O)OC)O[C@@H]1CO2 | . | -3 | -1 | . | 5 | 1
C/C(=N\OC(=O)c1ccc(F)cc1)c1nccs1 | 1 | 2 | 1.1* | 3 | 2 | 0
CC1(C)CC(=O)C=C(c2cccs2)C1 | 0 | -1 | -1 | . | 3 | -1
Cc1ccc(Cc2nnc3n(-c4ccccc4)nc(C(=O)c4ccccc4)n3c2=O)cc1 | 7.0* | -1 | -1 | -1 | -2 | -1
CS(=O)(=O)c1ccc(Cl)c(NC(=O)c2cc(S(=O)(=O)N3CCOCC3)ccc2N2CCCC2)c1 | 1 | -2 | -1 | . | -2 | 2
CCc1cc(=O)oc2cc(OC(C)C(=O)NCC3CCC(C(=O)O)CC3)c(Cl)cc12 (centres undefined) | 5.9* | 1 | -1 | . | 2 | 2
C/C(CC(=O)Nc1ccc(F)cc1)=N\NC(=O)c1ccccn1 | 0 | 4 | -1 | 6 | 11* | 2
C#CCOCCOCCOCCNc1nc(N2CCN(C(=O)[C@H](CCCCN)n3cc([C@@H](N)C(C)CC)nn3)CC2)nc(N2CCN(C(=O)[C@H](CCCCN)n3cc([C@@H](N)C(C)CC)nn3)CC2)n1 (some centres undefined) | . | 0 | -1 | . | 7 | .
Clc1ccccc1C1CC(c2ccccc2)=Nc2ccccc2N1 (centres undefined) | 4.8* | 2 | -1 | 0 | 8 | 1
O=C(NC(=S)Nc1ccc(N2CCCCC2)cc1)c1ccco1 | 3 | 5 | 0 | 4 | 13* | 3
O=C(CSc1nc2scc(-c3ccccc3)c2c(=O)[nH]1)N1CCCCC1 | 5.6* | 0 | -1 | 6 | -2 | 1
Cc1cc2oc(=O)cc(CN(C)Cc3ccccc3)c2cc1C | . | 2 | 0 | . | 5 | 1
Cc1c(C(=O)N2CCN(C)CC2)oc2ccc(Br)cc12 | 5.0* | 1 | -1 | . | 4 | 1
CCOC(=O)c1nnn(-c2ccc([N+](=O)[O-])cc2)c1C | -1 | 0 | -1 | 8.8* | 5 | 0
O=C(CS(=O)(=O)Cc1ccccc1)Nc1ccc2c(c1)OCO2 | 0 | 0 | -1 | 11* | 1 | 2
CCOc1ccc(N(CC(=O)NCc2ccccc2C)S(C)(=O)=O)cc1 | 4.3* | 2 | 0 | . | 8 | 2
O=C(Oc1ccc2ccccc2c1Br)N1CCCCCC1 | -2 | 6.5* | -1 | -1 | 0 | 3
SMILES | DAX1 inh-1 | hcDAF12 agonist | ssDAF-12 act | Wee1 degr inh | hgDAF-12 ag | DAX1 inh-2
COc1ccc(C)cc1Nc1nc(N)c2ccccc2n1 | -3 | 0 | -1 | . | 3 | 0
C[C@H](O)[C@@H]1CN2CCc3ccc(-c4ccc5c(c4)OCO5)cc3[C@@H]2C[C@@H]1N(C)C(=O)Nc1ccccc1 | . | 1 | -1 | . | 3 | 1
c1ccc(CSc2ccc(-c3cccs3)nn2)nc1 | 1 | 0 | -1 | 2 | 12* | 3.8*
COc1nc(-c2cccc([N+](=O)[O-])c2)nc2ccccc12 | . | 1 | -1 | 0 | 1 | 0
CCCCCCCCN1C(=O)[C@H](CC(=O)NCc2ccc(OC)c(OC)c2)C[C@@]2(C(=O)OCC)CCCC=C12 | . | -2 | -1 | . | -3 | -4
CCN(CC)S(=O)(=O)c1ccc(NN)nc1 | 0 | -2 | 1.4* | 0 | -2 | 0
CCN(CC)S(=O)(=O)c1cccc(-c2cn3cc(C)ccc3n2)c1 | -2 | -2 | -1 | 0 | 6 | -1
O=C(Nc1nc2ccc([N+](=O)[O-])cc2s1)C1CCCO1 (centres undefined) | 5.4* | 2 | 0 | 0 | 6 | 1
O=C(NN=Cc1ccccc1C(=O)O)c1cccc(S(=O)(=O)Nc2cccc(C(F)(F)F)c2)c1 | 0 | -1 | -1 | . | 2 | 0
Cc1c(-n2c(O)c(C3=c4ccccc4=NC3=O)sc2=O)c(=O)n(-c2ccccc2)n1C | 0 | 2 | 1.1* | 3 | 0 | 1
CCCc1ccc(C(O)c2ncc(-c3ccccc3)[nH]2)cc1 (centres undefined) | . | 2 | -1 | . | 10 | 0
O=C(CNC(=O)c1cccc(F)c1)OCC(=O)N1CCN(C(=O)c2ccco2)CC1 | 0 | -2 | 0 | -2 | 3 | 0
COc1cccc(CNC(=O)[C@@H]2CCCN2C(=O)[C@@H]2CCCN2C(=O)OC(C)(C)C)c1 | . | 0 | -1 | . | 1 | 0
O=S1(=O)CCC(NCC2CCCO2)C1 (centres undefined) | 7.4* | -1 | -2 | 1 | -1 | -1
O=C(CSc1n[nH]c(-c2ccncc2)n1)Nc1ccc(Cl)c(Cl)c1 | -1 | -3 | -1 | . | 1 | 0
O=C1Nc2ccccc2S/C1=C/c1cccs1 | 2 | 4 | 1.3* | -1 | 7 | 0
COc1cccc(CC(=O)Nc2ccc3c(c2)c(=O)n(C)n3-c2ccc(C(C)(C)C)cc2)c1 | . | -1 | 4.1* | . | 0 | 0
Cc1cc(NS(=O)(=O)c2ccc(NC(=S)NCc3ccccc3)cc2)no1 | 6.5* | -1 | -1 | -1 | 0 | 0
c1ccc(Cn2c(SCC3CCCCC3)nnc2-c2cccnc2)cc1 | . | 0 | -2 | . | -1 | 0
COc1ccc(Cn2ccc3ccc(-c4ccc5ccn(Cc6cccc(F)c6)c5c4)cc32)cc1 | . | -1 | 0 | . | 2 | -1
